Experimental data taken from PubChem BioAssay (NCATS).
Results filed as inconclusive are left out. Active and inactive are the calls of the source. Calls follow the shape of the dose curve; as a rule, active = well fitted cell-killing curve with a large enough effect; inconclusive = small, poorly fitted or top-dose-only effect, or effect the other way; inactive = flat fitted curve, though single readings scatter.

What was measured:
Assay in all cases: Primary qHTS to identify gynecologic anti-cancer compounds using libraries of approved drugs and bioactive compounds (AID 1345084); also: nearly all actives have a fitted effect of over 55% in size
Conditions in all cases: Gynecologic cancer cell panel viability, ATPlite luminescence, 48 h; series mostly up to 57.5 µM
OV90 = system: OV90
Outline: (§1)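 ATP-based viability (ATPlite), 1,000 cells/well, 16 h pre-incubation, 48 h compound at 37 C, 5% CO2, 15 min RT before read.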

PA-1 = system: PA-1
Outline: as §1

SKOV3 = system: SKOV3
Outline: as §1

Tov-21-G = system: Tov-21-G
Outline: as §1

Tov112D = system: Tov112D
Outline: as §1
% is scaled to controls: 0 for no effect and ±100 for the full control effect.

COC(=O)[C@H](c1ccccc1Cl)N1CCC2SC(=O)C=C2C1 (stereo not given in full)
inactive: Potency (OV90) | Potency (PA-1) | Potency (SKOV3) | Potency (Tov-21-G) | Potency (Tov112D)

C/C=C1/CC2C(=O)Nc3cc(O)c(OC)cc3C(=O)N2C1 (stereo not given)
inactive: Potency (OV90) | Potency (PA-1) | Potency (SKOV3) | Potency (Tov-21-G) | Potency (Tov112D)

CC1(C)CC[C@]2(C(=O)O[C@@H]3O[C@H](CO)[C@@H](O)[C@H](O)[C@H]3O)CC[C@]3(C)C(=CCC4[C@@]5(C)CC[C@H](O[C@H]6O[C@H](CO)[C@@H](O)[C@H](O[C@@H]7O[C@H](CO)[C@@H](O)[C@H](O)[C@H]7O)[C@H]6O)C(C)(C)C5CC[C@]43C)[C@@H]2C1 (stereo not given in full)
inactive: activity change, negative = cytotoxicity (OV90) -0.2% [at 11.6 µM] | activity change, negative = cytotoxicity (PA-1) 3.09% [at 11.6 µM] | activity change, negative = cytotoxicity (SKOV3) -4.14% [at 11.6 µM] | activity change, negative = cytotoxicity (Tov-21-G) -3.87% [at 11.6 µM] | activity change, negative = cytotoxicity (Tov112D) -5.45% [at 11.6 µM]

C=C(C)C(O)COc1ccc(CC(=O)O)cc1 (stereo not given)
inactive: Potency (OV90) | Potency (PA-1) | Potency (SKOV3) | Potency (Tov-21-G) | Potency (Tov112D)

CC1(C)[C@H]2C[C@H](C/C=C\CCCC(=O)O)[C@@H](NC(=O)c3csc4ccc(O)cc34)[C@@H]1C2
inactive: Potency (OV90) | Potency (PA-1) | Potency (SKOV3) | Potency (Tov-21-G) | Potency (Tov112D)

CC(O)/C=C/C1(O)C(C)C(O)C(O[C@@H]2O[C@H](CO)[C@@H](O)[C@H](O)[C@H]2O)CC1(C)C (stereo not given in full)
inactive: Potency (OV90) | Potency (PA-1) | Potency (SKOV3) | Potency (Tov-21-G) | Potency (Tov112D)

O=C(OCC1=CC(Cl)C(O)C(OC(=O)c2ccccc2)C1O)c1ccccc1 (stereo not given)
inactive: Potency (OV90) | Potency (PA-1) | Potency (SKOV3) | Potency (Tov-21-G) | Potency (Tov112D)
